Shown is part of a subset that was picked to be rich in hits.
Cycloheximide cs: counter-screen for Shiga toxin inhibitors: cycloheximide protein synthesis inhibition. cell reporter, cycloheximide protein synthesis inhibition counterscreen. max response, %. actives 12% (n = 300,000). AID 2314; in the data active means max response mostly above about 13%, no sharp cut-off; inactive means mostly below about 14%; further: read at 38.3 µM for the half of the compounds with a filed dose; 0% is about no effect
Giardia FBPA inh-1: blocks Giardia fructose-bisphosphate aldolase activity; A8B2U2; purified Giardia FBPA; Potency, µM (highest dose often 59.6 µM), inactives show top-dose activity, negative = inhibition, hits mostly inhibitors; actives 0.71% (n = 290,000); further: potency means the concentration at half of the fitted maximal effect; on the % scale 0 is the no-effect control and ±100 the full control effect; nearly all actives have a fitted effect of over 55% in size
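Giardia FBPA (40 nM reagent) was preincubated 10 min at RT with compound (up to 57.5 uM final), then substrate plus GAPDH/TPI/NAD/arsenate coupling system with diaphorase/resazurin was added; resorufin fluorescence (525/598 nm) was read after 20 min.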
TbPYK inhibitor: inhibitors of Trypanosoma brucei pyruvate kinase; Q57TT1; TbPYK enzyme, Kinase-Glo Plus ATP luminescence, 45 min; Potency, µM (highest dose often 76.8 µM), for inactives: at the highest dose activity, negative = inhibition, most hits filed as inhibitors; actives 0.12% (n = 410,000); AID 624173; further: potency means the concentration at half of the fitted maximal effect; on the % scale 0 is the no-effect control and ±100 the full control effect; nearly all actives have a fitted effect of over 50% in size
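Quantitative HTS: titrated library compounds versus trypanosomal pyruvate kinase in TEA buffer (pH 7.2) containing KCl, MgCl2, BSA and Tween-20. Reactions were initiated with ADP, 130 uM final. Kinase-Glo Plus luminescence was read after 45 min at RT.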
LmPK inh: LmPK (Leishmania mexicana) enzyme inhibition. purified LmPK, Kinase-Glo ATP luminescence, 1 h. Q27686. actives 0.37% (n = 290,000). Potency, µM (series often up to 57.5 µM), inactives show at the top dose activity change, negative = inhibition, actives largely listed as inhibitors; further: potency means the concentration at half of the fitted maximal effect; on the % scale 0 is the no-effect control and ±100 the full control effect
Target sequence (Q27686 whole entry, looked up): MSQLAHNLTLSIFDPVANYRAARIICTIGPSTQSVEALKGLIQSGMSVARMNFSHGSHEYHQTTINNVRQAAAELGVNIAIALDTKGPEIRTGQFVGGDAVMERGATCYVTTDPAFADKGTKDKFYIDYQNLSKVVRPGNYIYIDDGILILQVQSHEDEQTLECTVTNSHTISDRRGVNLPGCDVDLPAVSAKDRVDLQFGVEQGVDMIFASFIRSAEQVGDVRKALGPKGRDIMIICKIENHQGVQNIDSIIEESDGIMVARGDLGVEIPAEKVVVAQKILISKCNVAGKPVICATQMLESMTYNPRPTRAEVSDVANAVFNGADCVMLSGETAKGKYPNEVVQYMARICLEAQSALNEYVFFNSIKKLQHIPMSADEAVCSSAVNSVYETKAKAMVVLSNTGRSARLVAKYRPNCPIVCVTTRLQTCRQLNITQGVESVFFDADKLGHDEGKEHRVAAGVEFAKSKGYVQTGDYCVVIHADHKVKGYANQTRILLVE
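Pyruvate kinase activity monitored as ATP production (luciferase luminescence). Conditions: 0.1 nM enzyme, 0.5 mM PEP, 0.1 mM ADP, 1 h, RT; normalized against uninhibited and no-enzyme wells.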
Shiga toxin inh: Shiga toxin inhibition; inhibition, % at 38.7 µM; actives 9.2% (n = 290,000); Vero cells, Shiga toxin protein synthesis inhibition reporter; in the data active means inhibition mostly above about 28%, no sharp cut-off; inactive means mostly below about 43%; further: 0% is about no effect
Sm TGR inh: inhibitors of Schistosoma mansoni thioredoxin glutathione reductase | purified TGR, DTNB reduction, TNB absorbance 405 nm | Potency, µM (series often up to 114 µM), inactives show at the highest dose activity change, negative = inhibition, hits mostly inhibitors | actives 3% (n = 360,000); further: potency means the concentration at half of the fitted maximal effect; on the % scale 0 is the no-effect control and ±100 the full control effect; nearly all actives have a fitted effect of over 60% in size
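TGR 20 nM + NADPH 100 uM (dispensed conc.), cpd preinc 15 min RT; start with NADPH (500 uM addition) then DTNB (15 mM addition). Kinetic TNB absorbance, 405 nm filter. Four-parameter Hill fit across titration.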
Giardia growth: inhibitors of Giardia lamblia growth; AID 2785; Potency, µM (top dose mostly 57.5 µM), for inactives: top-dose activity change, negative = inhibition, actives largely listed as inhibitors; actives 5% (n = 1,500); shares compounds with Giardia FBPA inh-1; Giardia lamblia trophozoite growth inhibition;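 further: potency means the concentration at half of the fitted maximal effect; trophozoites exposed to compound for 48 h at 37 °C; on the % scale 0 is the no-effect control and ±100 the full control effect; nearly all actives have a fitted effect of over 70% in size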
Mammalian tox: counter-screen for Giardia aldolase inhibitors: mammalian cell toxicity. actives 4% (n = 1,500). mammalian cell viability counter-screen, qHTS. Potency, µM (top dose mostly 57.5 µM), without a hit: top-dose viability change, negative = toxicity, usual class: inhibitors. shares compounds with Giardia FBPA inh-1;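 further: Chinese hamster ovary cells used as mammalian cytotoxicity surrogate; viability measured as cellular ATP by luminescence; potency means the concentration at half of the fitted maximal effect; compound exposure lasted 48 h before reading; on the % scale 0 is the no-effect control and ±100 the full control effect; nearly all actives have a fitted effect of over 60% in size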
Giardia FBPA inh-2: confirmation of Giardia fructose-bisphosphate aldolase inhibitors. shares compounds with Giardia FBPA inh-1. purified Giardia aldolase enzyme activity, qHTS. Potency, µM (doses to about 57.5 µM), without a hit: at the highest dose activity change, negative = inhibition, hits mostly inhibitors. actives 5% (n = 1,500); further: potency means the concentration at half of the fitted maximal effect; on the % scale 0 is the no-effect control and ±100 the full control effect; nearly all actives have a fitted effect of over 45% in size
Rabbit aldolase: rabbit FBP aldolase inhibition by Giardia aldolase hits; Rabbit muscle FBPA enzyme inhibition, selectivity counter-screen; actives 4% (n = 1,500); Potency, µM (titrated, usually from 57.5 µM), inactives show top-dose activity, negative = inhibition, most hits filed as inhibitors; shares compounds with Giardia FBPA inh-1; further: potency means the concentration at half of the fitted maximal effect; on the % scale 0 is the no-effect control and ±100 the full control effect; nearly all actives have a fitted effect of over 60% in size
Target sequence (P00883 whole entry, looked up): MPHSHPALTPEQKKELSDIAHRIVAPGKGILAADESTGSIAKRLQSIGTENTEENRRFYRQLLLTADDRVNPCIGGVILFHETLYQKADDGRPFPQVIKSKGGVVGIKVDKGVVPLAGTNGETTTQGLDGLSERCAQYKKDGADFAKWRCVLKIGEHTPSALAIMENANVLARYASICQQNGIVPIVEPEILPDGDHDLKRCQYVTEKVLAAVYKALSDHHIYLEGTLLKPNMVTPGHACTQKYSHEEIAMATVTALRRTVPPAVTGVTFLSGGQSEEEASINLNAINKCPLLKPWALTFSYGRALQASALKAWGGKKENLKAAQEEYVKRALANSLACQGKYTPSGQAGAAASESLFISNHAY
GAPDH coupling: GAPDH inhibition flagged for Giardia aldolase hits; shares compounds with Giardia FBPA inh-1; GAPDH coupling enzyme counterscreen, biochemical, qHTS; Potency, µM (series often up to 57.5 µM), without a hit: top-dose activity change, negative = inhibition, most hits filed as inhibitors; actives 6% (n = 1,500); AID 2795; further: potency means the concentration at half of the fitted maximal effect; on the % scale 0 is the no-effect control and ±100 the full control effect; nearly all actives have a fitted effect of over 55% in size
* marks the source's active call; other numbers are inactive results; ? = inconclusive; nt = no result shown; [ ] = dose if it differs, or a comment. Unless noted, the call rests on the fitted dose curve; in most records, active means well fitted curve in the direction sought with a large enough effect; inconclusive means small, poorly fitted or top-dose-only effect, or another doubt; inactive means no such curve, though single readings can be large; an effect the other way counts as inactive or inconclusive.

SMILES	Cycloheximide cs	Giardia FBPA inh-1	TbPYK inhibitor	LmPK inh	Shiga toxin inh	Sm TGR inh	Giardia growth	Mammalian tox	Giardia FBPA inh-2	Rabbit aldolase	GAPDH coupling
O=C1/C(=C\c2ccco2)CCC/C1=C\c1ccco1	-2	16µM*	-16%	4%	10	1.4µM*	14%	?	-4%	5%	-3%
OC(c1ccc(Cl)cc1)c1ncc(-c2cccc(C(F)(F)F)c2)[nH]1 (stereo not drawn)	nt	nt	8%	nt	nt	nt	nt	nt	nt	nt	nt
Nc1cccnc1Sc1cccc(Cl)c1	8	1µM*	-23%	5%	29	?	9%[38.3 µM]	-11%	-6%	-3%	-6%
O=C1C(SCCO)=C(SCCO)C(=O)c2ccccc21	nt	0.89µM*	4µM*	nt	nt	0.5µM*	?	11µM*	6.3µM*	?	4µM*
CC(C)CCNC(=O)c1cc(-c2cccnc2)nc2ccc(S(=O)(=O)N3CCC(C)CC3)cc12	nt	nt	8%	nt	nt	10%	nt	nt	nt	nt	nt
Cn1c(CNC(=O)CSc2nc(-c3ccccc3F)nc3cc(=O)[nH]n23)nc2ccccc21	nt	nt	-8%	nt	nt	?	nt	nt	nt	nt	nt
COc1cc(C(=O)NC(=S)Nc2ccc(Cl)cn2)cc(OC)c1OC	1	10µM*	-11%	-2%	1	-7%	7%[38.3 µM]	2%	2%	-2%	-3%
COc1ccc(C(=O)Nc2cccnc2)cc1	26	0%	-6%	-22%	64	2%	nt	nt	nt	nt	nt
Cc1ccc(S(=O)(=O)Nc2cc(C)cn(Cc3ccc(F)cc3)c2=O)cc1	-3	16µM*	2%	0%	3	?	14%[10.4 µM]	-9%	?	?	25µM*
COc1ccc(NC(=O)C(NCC(C)C)c2ccccc2)cc1Cl (stereo not drawn)	-3	14µM*	-3%	-1%	-7	0%	?	2%	8%	20%	2%
O=C(N1CCCCC1)N1CCN(S(=O)(=O)c2ccccc2)CC1	-3	5%	-17%	5%	-4	-11%	nt	nt	nt	nt	nt
Cn1c(NN=O)nc2ccccc21	28*	7.9µM*	-14%	0%	49*	8%	-22%	16µM*	0%	-2%	2%
COc1cc(NS(=O)(=O)c2ccc(C)cc2)c2ncccc2c1	6	?	5%	4%	-12	8%	nt	nt	nt	nt	nt
O=C(COC(=O)C1CC(=O)N(Cc2ccco2)C1)Nc1ccccc1[N+](=O)[O-] (stereo not drawn)	nt	nt	-3%	nt	nt	-1%	nt	nt	nt	nt	nt
O=c1c(=O)n(O)c2ccccc2n1O	1	18µM*	-11%	0%	-21	0%	?	-7%	-18%	-16%	-8%
COc1ccc(N=Cc2cc(Cc3ccccc3Cl)cc([N+](=O)[O-])c2O)cc1OC	11	0.56µM*	2%	1%	9	-10%	2%[10.4 µM]	11%	?	-21%	-26%
CC(C)NCC(O)c1ccc(O)c(O)c1 (stereo not drawn)	-3	11µM*	4%	-18%	-5	-36%	15%	7%	?	?	-23%
Cn1cc(S(=O)(=O)N2CCCCCC2)cc1C(=O)N1CCN(c2ccc(Cl)cc2)CC1	nt	nt	1%	nt	nt	-1%	nt	nt	nt	nt	nt
Cc1cc2oc(C(=O)Nc3nc(-c4ccccc4)ns3)c(C)c2cc1Cl	nt	nt	-2%	nt	nt	0%	nt	nt	nt	nt	nt
O=C(CC[C@H]1O[C@@H](n2cnc3c(NC(=O)c4ccccc4)ncnc32)[C@H](O)[C@@H]1O)N[C@@H](CO)Cc1c[nH]c2ccccc12	nt	nt	-5%	nt	nt	nt	nt	nt	nt	nt	nt
Cc1nnc(NC(=O)CN2CCN(Cc3ccccc3Cl)CC2)s1	-3	4.5µM*	-3%	3%	-5	-22%	-5%[10.4 µM]	-6%	6%	5%	19%
COc1ccc2oc(=O)c(C(=O)NCCc3c(C)[nH]c4ccc(F)cc34)cc2c1	nt	nt	0%	nt	nt	9%	nt	nt	nt	nt	nt
COC(=O)N1C(C)=Cc2ccccc2C1C/C(C)=C/C(C)=O (stereo not drawn)	nt	-1%	nt	-1%[11.5 µM]	nt	nt	nt	nt	nt	nt	nt
O=C(CN1CCN(S(=O)(=O)c2ccc(F)cc2)CC1)c1ccc(O)c(O)c1	11	20µM*	-29%	8%	-3	22µM*	-6%	-13%	-29%	-17%	2%
CNC(=S)Nc1ccc(OC)c(OC)c1	-2	-26%	-4%	4%	-8	-14%	nt	nt	nt	nt	nt
SMILES	Cycloheximide cs	Giardia FBPA inh-1	TbPYK inhibitor	LmPK inh	Shiga toxin inh	Sm TGR inh	Giardia growth	Mammalian tox	Giardia FBPA inh-2	Rabbit aldolase	GAPDH coupling
CCOC(=O)Cc1csc(NC(=O)CCCc2ccccc2)n1	7	35µM*	2%	-5%	9	?	-23%	-2%	-17%	-7%	-12%
Cc1ccc(CN2CCC(N3CC(C)OC(C)C3)CC2)cc1 (stereo not drawn)	-1	16µM*	5%	-5%	-9	-21%	?	5%	3%	5%	1%
O=C(CC(NCc1cccnc1)C(=O)O)Nc1ccc(F)cc1 (stereo not drawn)	nt	nt	3%	nt	nt	1%	nt	nt	nt	nt	nt
Cc1cccc(S(=O)(=O)NC(=O)C2(C)CCN2C(=O)Cc2cc(F)ccc2F)c1 (stereo not drawn)	nt	nt	-10%	nt	nt	nt	nt	nt	nt	nt	nt
Cc1ccc(N2C(=O)CC(Sc3ncn[nH]3)C2=O)cc1C (stereo not drawn)	-3	18µM*	0%	5%	21	0.32µM*	-22%	28%	0%	-2%	0%
COc1ccc(C2c3c(n(C)c4ccccc34)C(=O)N2CC(=O)Nc2ccccc2F)cc1 (stereo not drawn)	nt	nt	2%[15.4 µM]	nt	nt	3%	nt	nt	nt	nt	nt
COc1cc(CN2CCN(C(=O)c3ccccc3F)CC2)cc(OC)c1OC	-1	28µM*	11%	-8%	-12	0%	1%[10.4 µM]	-13%	0%	8%	11%
CCOC(=O)c1ccc(NC(=O)c2cnn(-c3ccc(C)cc3C)c2C2CCN(C(=O)OC(C)(C)C)CC2)cc1	nt	nt	-10%	nt	nt	10%	nt	nt	nt	nt	nt
CCOc1cc(C(=O)NC(=S)Nc2cccnc2)cc(OCC)c1OCC	-3	11µM*	7%	0%	-10	50µM*	3%[10.4 µM]	8%	-1%	7%	9%
CN(C)C(CNS(=O)(=O)c1ccc2ccccc2c1)c1ccccc1 (stereo not drawn)	5	-20%	-6%	-9%	0	4%	nt	nt	nt	nt	nt
